Test results taken from PubChem BioAssay (NCI).
The panel holds about 79,000 compounds, 15% with a hit somewhere; the sample as a whole holds those more often. Active and inactive are the calls of the source. No stated cut-off is given here; in the data, active means growth inhibition above about 70%; inactive means the rest.

Columns and labels:
[1] = NCI Yeast Anticancer Drug Screen. Data for the rad50 strain (AID 155);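 further: 0% = growth of vehicle-only cultures of the same strain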; conditions: S. cerevisiae rad50 strain growth inhibition, hits give high values
Outline: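 Vehicle-treated cultures provide the reference for the growth inhibition reported for compound-exposed, repair-deficient yeast.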

[2] = NCI Yeast Anticancer Drug Screen. Data for the mec2-1 strain (AID 157); conditions: S. cerevisiae mec2-1 strain, hits give high values
Outline: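 Cells of the genetically defined mec2-1 yeast strain are incubated with test compound. Inhibition of growth is calculated against vehicle-treated controls.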

[3] = NCI Yeast Anticancer Drug Screen. Data for the sgs1 mgt1 strain (AID 161);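 further: 0% = growth of cultures given vehicle only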; conditions: S. cerevisiae sgs1 mgt1 strain, hits give high values
Outline: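 Genetically altered yeast, compound exposure, growth inhibition relative to vehicle.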

[4] = NCI Yeast Anticancer Drug Screen. Data for the cln2 rad14 strain (AID 165);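 further: 0% = growth equal to vehicle treated cultures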; conditions: S. cerevisiae cln2 rad14 strain, hits give high values
Outline: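 The screen exposed genetically defined yeast (cln2 rad14) to test compounds and scored growth inhibition relative to vehicle-treated controls.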

[5] = NCI Yeast Anticancer Drug Screen. Data for the bub3 strain (AID 167); conditions: S. cerevisiae bub3 mutant strain, hits give high values
Outline: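 Mutant yeast screening strain plus compound; vehicle-treated cultures serve as the 0% inhibition reference.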

[6] = NCI Yeast Anticancer Drug Screen. Data for the mlh1 rad18 strain (AID 175); conditions: S. cerevisiae mlh1 rad18 strain growth inhibition, hits give high values
Outline: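 Compound-treated yeast growth, normalised to vehicle controls. Strain bears defined DNA repair mutations.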

[7] = at 5.0 µM (retest, dose inferred, filed as 0.5)
[8] = at 50.0 µM (retest, dose inferred, filed as 5.0)

Measured: growth inhibition

c1ccc2c(c1)Cc1cc3ccccc3nc1-2
inactive: [1]; [7] 13% | [2]; [7] 18% | [3]; [7] 13% | [4]; [7] -9% | [5]; [7] 10% | [6]; [7] 28%
active: [1]; [8] 97% | [1]; at 50.0 µM 96.5% | [2]; [8] 97% | [2]; at 50.0 µM 86.5% | [3]; [8] 98% | [3]; at 50.0 µM 87.1% | [4]; [8] 90% | [4]; at 50.0 µM 92% | [5]; [8] 94% | [5]; at 50.0 µM 89.7% | [6]; [8] 99% | [6]; at 50.0 µM 97.2%

Clc1cc2ccccc2c2ccccc12
inactive: [1]; [7] 0% | [1]; [8] 62% | [2]; [7] -3% | [2]; [8] 21% | [2]; at 50.0 µM 10.8% | [3]; [7] -3% | [3]; [8] 32% | [4]; [7] -3% | [4]; [8] 6% | [4]; at 50.0 µM -51.7% | [5]; [7] -2% | [5]; [8] 64% | [6]; [7] -1%
active: [1]; at 50.0 µM 84.6% | [3]; at 50.0 µM 75.2% | [5]; at 50.0 µM 77.3% | [6]; [8] 84% | [6]; at 50.0 µM 93.2%

Cn1sc2ccccc2c1=S
inactive: [1]; [7] -112% | [2]; [7] -39% | [3]; [7] -47% | [4]; [7] -78% | [5]; [7] -49% | [6]; [7] -95%
active: [1]; [8] 98% | [1]; at 50.0 µM 99.6% | [2]; [8] 99% | [2]; at 50.0 µM 99.8% | [3]; [8] 99% | [3]; at 50.0 µM 99.7% | [4]; [8] 98% | [4]; at 50.0 µM 99.5% | [5]; [8] 98% | [5]; at 50.0 µM 99.5% | [6]; [8] 98% | [6]; at 50.0 µM 99.7%

CC1(C)[C@H]2CC[C@]1(C)[C@H](OC(=O)NNC(=O)O[C@@H]1C[C@@H]3CC[C@@]1(C)C3(C)C)C2
active: [1]; [8] 74%
inactive: [1]; [7] 33% | [1]; at 50.0 µM 11.3% | [2]; [7] 37% | [2]; [8] 59% | [2]; at 50.0 µM 22.4% | [3]; [7] 26% | [3]; [8] 35% | [3]; at 50.0 µM 53% | [4]; [7] 30% | [4]; [8] 38% | [4]; at 50.0 µM 47.4% | [5]; [7] 35% | [5]; [8] 51% | [5]; at 50.0 µM 67.2% | [6]; [7] 38% | [6]; [8] 68% | [6]; at 50.0 µM -16%

CSC(=S)NN=C(c1ccccn1)c1ccccn1
active: [1]; [7] 78% | [1]; [8] 96% | [1]; at 50.0 µM 94% | [2]; at 50.0 µM 97.8% | [3]; [7] 92% | [3]; [8] 99% | [3]; at 50.0 µM 85.4% | [4]; at 50.0 µM 91.7% | [5]; [8] 96% | [6]; [7] 78% | [6]; [8] 80%
inactive: [2]; [7] 24% | [2]; [8] 31% | [4]; [7] 4% | [4]; [8] -19% | [5]; [7] -5% | [5]; at 50.0 µM -8.05% | [6]; at 50.0 µM 36%

COc1ccc(OC)c2c1C=CC(Br)=CC2
inactive: [1]; [7] 33% | [1]; [8] 33% | [1]; at 50.0 µM 55.1% | [2]; [7] 24% | [2]; [8] 24% | [2]; at 50.0 µM 27% | [3]; [7] 26% | [3]; [8] 26% | [3]; at 50.0 µM 45.5% | [4]; [7] 6% | [4]; [8] 6% | [4]; at 50.0 µM 15.4% | [5]; [7] 19% | [5]; [8] 19% | [5]; at 50.0 µM 40.8% | [6]; [7] 30% | [6]; [8] 30% | [6]; at 50.0 µM 39.5%

CCn1c2nc(=O)n(C)c(=O)c-2[n+]([O-])c2cc(C)ccc21
active: [1]; [8] 70% | [1]; at 50.0 µM 70.5%
inactive: [1]; [7] 16% | [2]; [7] 8% | [2]; [8] 33% | [2]; at 50.0 µM 26.4% | [3]; [7] 4% | [3]; [8] 27% | [3]; at 50.0 µM 44.5% | [4]; [7] -2% | [4]; [8] 7% | [4]; at 50.0 µM 25.1% | [5]; [7] -1% | [5]; [8] 13% | [5]; at 50.0 µM 14.9% | [6]; [7] 0% | [6]; [8] 49% | [6]; at 50.0 µM 10.8%

CCN(CC)CCC(=O)c1ccc2c3c(n(C)c2c1)CCCC3
active: [1]; at 50.0 µM 95.8% | [3]; at 50.0 µM 83.8% | [5]; at 50.0 µM 96.3% | [6]; at 50.0 µM 78.7%
inactive: [1]; [7] 0% | [1]; [8] 9% | [2]; [7] 0% | [2]; [8] 9% | [2]; at 50.0 µM 25.2% | [3]; [7] -4% | [3]; [8] 26% | [4]; [7] -5% | [4]; [8] 22% | [4]; at 50.0 µM 5.85% | [5]; [7] -5% | [5]; [8] 42% | [6]; [7] 3% | [6]; [8] 21%

COc1ccc(C(CN2CCOCC2)C(C)=O)cc1OC (configuration not stated)
inactive: [1]; [7] 7% | [2]; [7] 12% | [3]; [7] 13% | [4]; [7] 7% | [4]; [8] 40% | [4]; at 50.0 µM 23.6% | [5]; [7] 10% | [5]; at 50.0 µM 69.7% | [6]; [7] 5%
active: [1]; [8] 81% | [1]; at 50.0 µM 72.4% | [2]; [8] 93% | [2]; at 50.0 µM 70.1% | [3]; [8] 85% | [3]; at 50.0 µM 88.5% | [5]; [8] 92% | [6]; [8] 93% | [6]; at 50.0 µM 87.2%
